Results as given in the supplement of paper PMC10849652.
The full data set covers some 7,900 targets. This sample favours those with a hit. About 0.6% of all pairs of compound and target were hits.

Legend:
Assay in all cases: log2 fold change, soluble protein after heating vs DMSO (PISA); higher = thermal stabilisation; K562 cells, 10 uM, 30 min; active = over 0.2 and 3.5 SD of the protein, either way, in both replicates (recomputed)
[1] = compound: CS(=O)(=O)c1ccc(-c2cnc(N)c(C(=O)Nc3ccccc3)n2)cc1
How it was run: (§1)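 Thermal stability values are relative to control samples and come from duplicates. They are expressed as log2 fold changes. For measurement, K562 cells (2×10^6 cells/mL) received 10 μM compound for 30 min, and aliquots were heated for 3 min over 48°C-58°C, pooled, and extracted at 4°C in PBS with 0.5% NP-40. Soluble protein, the supernatant after 21,000xg for 90 min, was quantified by TMTpro 16plex LC-MS/MS with equalised channel sums.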

crizotinib = compound: C[C@@H](Oc1cc(-c2cnn(C3CCNCC3)c2)cnc1N)c1c(Cl)ccc(F)c1Cl [crizotinib]
How it was run: as §1

[2] = compound: C[C@@H]1COCCN1C2=NC(=NC(=C2)C3(CC3)S(=O)(=O)C)C4=C5C=CNC5=CC=C4
How it was run: as §1

[3] = compound: C[C@H](C1=CC=C(C=C1)C(=O)NC2=C3C=CNC3=NC=C2)N
How it was run: as §1

duvelisib = compound: C[C@H](Nc1ncnc2nc[nH]c12)c1cc2cccc(Cl)c2c(=O)n1-c1ccccc1 [duvelisib]
How it was run: as §1

gandotinib = compound: Cc1cc(Nc2cc(CN3CCOCC3)c3nc(C)c(Cc4ccc(Cl)cc4F)n3n2)n[nH]1 [gandotinib]
How it was run: as §1

tozasertib = compound: Cc1cc(Nc2cc(N3CCN(C)CC3)nc(Sc3ccc(NC(=O)C4CC4)cc3)n2)n[nH]1 [tozasertib]
How it was run: as §1

[4] = compound: Cc1cc(SCc2sc(-c3ccc(C(F)(F)F)cc3)nc2C)ccc1OCC(=O)O
How it was run: as §1

doramapimod = compound: Cc1ccc(-n2nc(C(C)(C)C)cc2NC(=O)Nc2ccc(OCCN3CCOCC3)c3ccccc23)cc1 [doramapimod]
How it was run: as §1

ispinesib = compound: Cc1ccc(C(=O)N(CCCN)[C@@H](c2nc3cc(Cl)ccc3c(=O)n2Cc2ccccc2)C(C)C)cc1 [ispinesib]
How it was run: as §1

bafetinib = compound: Cc1ccc(NC(=O)c2ccc(CN3CC[C@H](N(C)C)C3)c(C(F)(F)F)c2)cc1Nc1nccc(-c2cncnc2)n1 [bafetinib]
How it was run: as §1

[5] = compound: Cc1cccc(CC(=O)N2CCc3c2ccc(-c2cn(C)c4ncnc(N)c24)c3F)n1
How it was run: as §1

nilotinib = compound: Cc1cn(-c2cc(NC(=O)c3ccc(C)c(Nc4nccc(-c5cccnc5)n4)c3)cc(C(F)(F)F)c2)cn1 [nilotinib]
How it was run: as §1

[6] = compound: Cc1nc(Nc2n[nH]c3c2CN(C(=O)N[C@H](CN(C)C)c2ccccc2)C3(C)C)c2sccc2n1
How it was run: as §1

dasatinib = compound: Cc1nc(Nc2ncc(C(=O)Nc3c(C)cccc3Cl)s2)cc(N2CCN(CCO)CC2)n1 [dasatinib]
How it was run: as §1

[7] = compound: Cc1ncc(-c2ccnc(Nc3ccc(S(C)(=O)=O)cc3)n2)n1C(C)C
How it was run: as §1

[8] = compound: Cn1cc(-c2ccc3c(c2)CCN3C(=O)Cc2cccc(C(F)(F)F)c2)c2c(N)ncnc21
How it was run: as §1

[9] = compound: Cn1cc(-c2ccc3nnc(C(F)(F)c4ccc5ncccc5c4)n3n2)cn1
How it was run: as §1

tipifarnib = compound: Cn1cncc1[C@@](N)(c1ccc(Cl)cc1)c1ccc2c(c1)c(-c1cccc(Cl)c1)cc(=O)n2C [tipifarnib]
How it was run: as §1

mubritinib = compound: FC(F)(F)c1ccc(/C=C/c2nc(COc3ccc(CCCCn4ccnn4)cc3)co2)cc1 [mubritinib]
How it was run: as §1

Measured: log2 fold change

MAGI1 (UniProt Q96QZ7)
Chain of UniProt Q96QZ7 (Q96QZ7 whole entry, looked up): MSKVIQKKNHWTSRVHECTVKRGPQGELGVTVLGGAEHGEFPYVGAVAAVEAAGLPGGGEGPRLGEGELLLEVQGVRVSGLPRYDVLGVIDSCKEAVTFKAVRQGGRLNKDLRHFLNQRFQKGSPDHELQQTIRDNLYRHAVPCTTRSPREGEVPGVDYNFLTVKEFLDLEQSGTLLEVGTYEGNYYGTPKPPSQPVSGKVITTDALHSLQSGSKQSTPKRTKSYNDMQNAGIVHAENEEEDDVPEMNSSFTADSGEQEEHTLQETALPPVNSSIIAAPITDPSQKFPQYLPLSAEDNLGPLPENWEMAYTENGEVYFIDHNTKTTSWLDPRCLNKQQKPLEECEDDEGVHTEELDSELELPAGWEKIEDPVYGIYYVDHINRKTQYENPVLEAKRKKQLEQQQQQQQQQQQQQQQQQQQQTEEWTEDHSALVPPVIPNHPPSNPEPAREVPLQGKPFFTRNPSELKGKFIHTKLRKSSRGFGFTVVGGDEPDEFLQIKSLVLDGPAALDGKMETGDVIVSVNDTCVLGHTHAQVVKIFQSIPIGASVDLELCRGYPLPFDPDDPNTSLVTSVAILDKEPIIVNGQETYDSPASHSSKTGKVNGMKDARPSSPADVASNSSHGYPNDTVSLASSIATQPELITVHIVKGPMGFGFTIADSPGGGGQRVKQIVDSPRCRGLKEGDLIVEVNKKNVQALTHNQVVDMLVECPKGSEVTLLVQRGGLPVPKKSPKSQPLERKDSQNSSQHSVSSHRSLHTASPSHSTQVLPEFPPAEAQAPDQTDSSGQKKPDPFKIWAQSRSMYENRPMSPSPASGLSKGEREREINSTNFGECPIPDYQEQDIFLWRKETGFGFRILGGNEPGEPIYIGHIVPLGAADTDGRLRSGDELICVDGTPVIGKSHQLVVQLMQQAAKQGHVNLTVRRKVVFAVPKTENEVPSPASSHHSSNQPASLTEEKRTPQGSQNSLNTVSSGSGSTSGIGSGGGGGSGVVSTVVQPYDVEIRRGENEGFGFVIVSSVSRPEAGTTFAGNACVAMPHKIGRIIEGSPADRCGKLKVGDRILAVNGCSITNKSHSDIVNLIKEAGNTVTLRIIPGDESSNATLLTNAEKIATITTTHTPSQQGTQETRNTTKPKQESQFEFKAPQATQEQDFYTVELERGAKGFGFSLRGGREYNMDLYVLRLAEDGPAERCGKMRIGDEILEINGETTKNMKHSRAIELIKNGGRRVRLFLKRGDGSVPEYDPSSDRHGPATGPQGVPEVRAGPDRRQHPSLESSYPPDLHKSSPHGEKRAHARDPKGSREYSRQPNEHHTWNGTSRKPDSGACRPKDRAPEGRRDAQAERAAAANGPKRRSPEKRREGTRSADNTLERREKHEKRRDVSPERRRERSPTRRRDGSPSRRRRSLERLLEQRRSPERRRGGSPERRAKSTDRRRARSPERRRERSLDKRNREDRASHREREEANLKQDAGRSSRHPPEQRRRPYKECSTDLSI
active: [6] -0.477
inactive: [1] -0.006 | crizotinib -0.003 | [2] -0.053 | [3] 0.032 | duvelisib -0.013 | gandotinib 0.003 | tozasertib -0.03 | [4] 0.046 | doramapimod 0.024 | ispinesib -0.042 | bafetinib -0.055 | [5] -0.023 | nilotinib 0.015 | dasatinib 0.039 | [7] -0.044 | [8] 0.052 | [9] -0.079 | tipifarnib 0.079 | mubritinib -0.021

MICOS13 (UniProt Q5XKP0)
Chain of UniProt Q5XKP0 (Q5XKP0 whole entry, looked up): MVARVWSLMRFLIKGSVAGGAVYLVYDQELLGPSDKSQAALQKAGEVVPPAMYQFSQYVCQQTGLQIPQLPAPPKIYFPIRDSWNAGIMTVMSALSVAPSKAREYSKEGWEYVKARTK
active: ispinesib -0.257
inactive: [1] 0.049 | crizotinib -0.164 | [2] 0.156 | [3] -0.08 | duvelisib 0.031 | gandotinib -0.216 | tozasertib -0.047 | [4] -0.055 | doramapimod -0.027 | bafetinib -0.114 | [5] 0.014 | nilotinib -0.054 | [6] 0.025 | dasatinib -0.085 | [7] 0.001 | [8] 0.046 | [9] 0.056 | tipifarnib -0.111 | mubritinib 0.117

ITGA2B (UniProt P08514)
Chain of UniProt P08514 (P08514 whole entry, looked up): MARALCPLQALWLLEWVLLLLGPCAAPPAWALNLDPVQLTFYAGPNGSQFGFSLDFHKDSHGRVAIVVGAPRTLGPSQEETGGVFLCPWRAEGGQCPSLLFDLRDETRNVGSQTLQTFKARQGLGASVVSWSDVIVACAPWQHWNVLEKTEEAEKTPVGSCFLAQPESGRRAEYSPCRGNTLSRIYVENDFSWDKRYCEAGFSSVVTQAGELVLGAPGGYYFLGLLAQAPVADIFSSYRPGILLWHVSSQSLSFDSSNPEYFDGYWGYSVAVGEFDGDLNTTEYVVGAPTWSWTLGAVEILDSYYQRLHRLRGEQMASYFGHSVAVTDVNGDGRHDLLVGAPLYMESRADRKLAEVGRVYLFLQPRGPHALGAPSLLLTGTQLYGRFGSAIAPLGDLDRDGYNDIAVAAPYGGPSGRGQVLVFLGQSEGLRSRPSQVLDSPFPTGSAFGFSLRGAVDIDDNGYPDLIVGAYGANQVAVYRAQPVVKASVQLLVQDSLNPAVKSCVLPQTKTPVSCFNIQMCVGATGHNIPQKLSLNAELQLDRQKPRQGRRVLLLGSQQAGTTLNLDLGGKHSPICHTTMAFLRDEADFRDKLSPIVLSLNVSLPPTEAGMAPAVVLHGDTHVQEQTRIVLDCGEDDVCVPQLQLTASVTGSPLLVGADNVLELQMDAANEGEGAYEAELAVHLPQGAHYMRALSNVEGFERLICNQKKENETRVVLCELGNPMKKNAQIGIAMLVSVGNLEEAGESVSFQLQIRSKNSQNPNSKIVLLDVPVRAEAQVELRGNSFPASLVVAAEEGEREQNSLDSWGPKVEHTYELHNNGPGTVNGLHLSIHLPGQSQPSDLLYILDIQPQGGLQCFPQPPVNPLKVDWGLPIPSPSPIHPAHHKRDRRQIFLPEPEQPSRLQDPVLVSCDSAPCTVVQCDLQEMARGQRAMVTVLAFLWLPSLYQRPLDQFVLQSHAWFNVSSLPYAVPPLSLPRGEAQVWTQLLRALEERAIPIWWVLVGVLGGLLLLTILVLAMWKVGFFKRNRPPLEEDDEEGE
inactive: [1] -0.076 | crizotinib -0.068 | [2] -0.077 | [3] 0.045 | duvelisib -0.11 | gandotinib 0.283 | tozasertib 0.15 | [4] 0 | doramapimod 0.031 | ispinesib -0.088 | [5] 0.256 | nilotinib -0.04 | [6] -0.013 | dasatinib 0.012 | [7] -0.151 | [8] -0.122 | [9] -0.051 | tipifarnib 0.073

MED17 (UniProt Q9NVC6)
Chain of UniProt Q9NVC6 (Q9NVC6 whole entry, looked up): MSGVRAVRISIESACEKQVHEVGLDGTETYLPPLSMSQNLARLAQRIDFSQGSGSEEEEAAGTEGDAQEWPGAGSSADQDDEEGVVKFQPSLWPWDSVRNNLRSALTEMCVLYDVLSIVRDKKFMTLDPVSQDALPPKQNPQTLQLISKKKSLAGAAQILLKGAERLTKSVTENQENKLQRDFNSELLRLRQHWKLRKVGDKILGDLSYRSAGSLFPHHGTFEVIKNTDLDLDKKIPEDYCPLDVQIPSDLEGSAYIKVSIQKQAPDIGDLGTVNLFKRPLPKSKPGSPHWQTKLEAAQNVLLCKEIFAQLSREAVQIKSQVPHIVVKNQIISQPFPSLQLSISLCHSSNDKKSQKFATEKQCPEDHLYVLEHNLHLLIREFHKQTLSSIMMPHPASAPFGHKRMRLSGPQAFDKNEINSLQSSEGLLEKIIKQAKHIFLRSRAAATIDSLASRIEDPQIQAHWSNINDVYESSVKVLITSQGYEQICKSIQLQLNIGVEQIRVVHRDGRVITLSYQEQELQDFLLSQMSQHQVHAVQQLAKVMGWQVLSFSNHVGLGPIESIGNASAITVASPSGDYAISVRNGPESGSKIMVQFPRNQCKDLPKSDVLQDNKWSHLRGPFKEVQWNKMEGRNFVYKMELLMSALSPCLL
inactive: [1] -0.02 | crizotinib -0.004 | [2] 0.028 | [3] 0.119 | duvelisib -0.067 | gandotinib 0.007 | tozasertib -0.042 | [4] 0.109 | doramapimod 0.022 | ispinesib -0.049 | [5] -0.033 | nilotinib 0.069 | [6] 0.079 | dasatinib -0.152 | [7] -0.108 | [8] -0.033 | [9] -0.069 | tipifarnib 0.077 | mubritinib 0.015

IWS1 (UniProt Q96ST2)
inactive: [1] 0.077 | crizotinib 0.146 | [2] 0.132 | [3] 0.119 | duvelisib 0.028 | gandotinib 0.108 | tozasertib 0.058 | [4] 0.062 | doramapimod -0.134 | ispinesib 0.061 | bafetinib 0.018 | [5] -0.022 | nilotinib -0.024 | [6] 0.092 | dasatinib -0.054 | [8] -0.013 | [9] 0.022 | tipifarnib -0.021 | mubritinib 0.035
active: [7] 0.311

MAPRE3 (UniProt Q9UPY8)
Chain of UniProt Q9UPY8 (Q9UPY8 whole entry, looked up): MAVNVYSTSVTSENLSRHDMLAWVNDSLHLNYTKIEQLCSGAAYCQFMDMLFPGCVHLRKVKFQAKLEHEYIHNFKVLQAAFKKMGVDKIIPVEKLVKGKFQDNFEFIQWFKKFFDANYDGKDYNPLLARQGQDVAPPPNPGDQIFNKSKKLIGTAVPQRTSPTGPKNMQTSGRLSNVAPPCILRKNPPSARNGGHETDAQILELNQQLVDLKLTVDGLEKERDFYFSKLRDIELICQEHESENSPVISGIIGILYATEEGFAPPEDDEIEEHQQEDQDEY
inactive: [1] -0.011 | crizotinib 0.004 | [2] 0.092 | [3] -0.085 | duvelisib 0.02 | gandotinib -0.098 | tozasertib 0.037 | [4] 0.006 | doramapimod -0.042 | ispinesib 0.02 | bafetinib -0.037 | [5] 0.038 | nilotinib -0.012 | [6] -0.038 | dasatinib -0.042 | [7] 0.021 | [8] -0.041 | [9] 0.061 | tipifarnib -0.037 | mubritinib 0.027

LARP4 isoform 4 (UniProt Q71RC2)
Chain of UniProt Q71RC2 (Q71RC2 whole entry, looked up): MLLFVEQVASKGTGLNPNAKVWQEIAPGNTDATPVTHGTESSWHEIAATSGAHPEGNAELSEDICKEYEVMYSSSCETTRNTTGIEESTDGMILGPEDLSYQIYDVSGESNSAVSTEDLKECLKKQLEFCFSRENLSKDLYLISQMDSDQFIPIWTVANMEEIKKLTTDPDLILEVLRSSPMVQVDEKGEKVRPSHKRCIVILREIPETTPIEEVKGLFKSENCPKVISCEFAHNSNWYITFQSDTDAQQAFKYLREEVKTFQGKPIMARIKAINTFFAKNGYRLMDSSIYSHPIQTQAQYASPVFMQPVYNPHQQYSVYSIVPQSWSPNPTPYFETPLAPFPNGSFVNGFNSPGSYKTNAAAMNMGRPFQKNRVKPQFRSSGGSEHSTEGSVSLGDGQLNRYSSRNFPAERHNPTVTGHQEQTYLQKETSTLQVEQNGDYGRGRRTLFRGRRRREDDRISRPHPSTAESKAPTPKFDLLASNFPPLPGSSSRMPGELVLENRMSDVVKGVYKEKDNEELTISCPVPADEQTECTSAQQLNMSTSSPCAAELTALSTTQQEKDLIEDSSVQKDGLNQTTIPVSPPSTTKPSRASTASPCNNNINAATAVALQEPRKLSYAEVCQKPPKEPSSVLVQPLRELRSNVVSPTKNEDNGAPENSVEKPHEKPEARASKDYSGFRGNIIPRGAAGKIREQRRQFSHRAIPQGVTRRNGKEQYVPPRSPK
active: [2] -0.308
inactive: [1] -0.027 | crizotinib -0.098 | [3] 0.177 | duvelisib -0.075 | gandotinib 0 | tozasertib 0.017 | [4] 0.06 | doramapimod 0.104 | ispinesib -0.237 | bafetinib 0.022 | [5] -0.027 | nilotinib -0.073 | [6] -0.147 | dasatinib 0 | [7] -0.028 | [8] -0.078 | [9] -0.103 | tipifarnib 0.071 | mubritinib -0.046

MEAK7 (UniProt Q6P9B6)
Chain of UniProt Q6P9B6 (Q6P9B6 whole entry, looked up): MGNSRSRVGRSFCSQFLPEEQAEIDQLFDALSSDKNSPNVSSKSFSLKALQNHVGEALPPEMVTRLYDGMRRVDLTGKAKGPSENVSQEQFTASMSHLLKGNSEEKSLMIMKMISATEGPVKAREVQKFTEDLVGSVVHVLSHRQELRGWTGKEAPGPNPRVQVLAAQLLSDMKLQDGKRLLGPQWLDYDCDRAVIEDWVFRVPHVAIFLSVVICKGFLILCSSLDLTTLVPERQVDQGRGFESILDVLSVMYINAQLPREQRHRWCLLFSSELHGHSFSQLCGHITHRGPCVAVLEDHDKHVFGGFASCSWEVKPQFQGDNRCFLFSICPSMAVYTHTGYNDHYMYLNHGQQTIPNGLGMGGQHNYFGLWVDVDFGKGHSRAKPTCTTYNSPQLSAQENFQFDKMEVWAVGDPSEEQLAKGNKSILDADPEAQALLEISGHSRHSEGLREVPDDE
inactive: [1] -0.005 | [2] 0.049 | [3] 0.005 | duvelisib 0.121 | gandotinib -0.224 | tozasertib 0.018 | [4] 0.024 | doramapimod 0.031 | ispinesib -0.139 | bafetinib -0.094 | [5] 0.042 | nilotinib 0.024 | [6] -0.036 | dasatinib -0.078 | [7] 0.025 | [8] 0.02 | [9] -0.03 | tipifarnib -0.022 | mubritinib 0.052
active: crizotinib -0.259
